Molecules are shown by their SMILES. Unmarked numbers belong to inactive results. For some of these results: Results with a measured potency or affinity are listed apart. Activity calls are given as the source filed them. Unless noted, no rule for the calls is given here.

The text below walks through data of PubChem BioAssay.

Assay [1] in a line: antimalarial activity against Dd2 strain (AID 2302;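 active = growth inhibition above 50% at the single 2 µM test dose, taken to imply half-maximal potency below 2 µM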;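 also: 0% = DMSO untreated growth and 100% = chloroquine plus artemisinin killed control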). As to conditions: P. falciparum Dd2 in RBCs, LDH growth readout, 72 h; at 2 µM; active compounds read high.
A short description of assay [2]: HepG2 cytotoxicity, primary screen, cytotoxicity control for P. falciparum antimalarial project, cell-based, ATP luminescence (AID 2303;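 active = inhibition above 50%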;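 also: 0% = DMSO wells and 100% = digitonin-killed cells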). As to conditions: HepG2 viability, 24-48 h, at 10 µM, active compounds read high.
The target in assay [3] is L-lactate dehydrogenase (Plasmodium falciparum (isolate CDC / Honduras)) (UniProt Q27743). The assay is described as follows: PfLDH activity inhibition – cell lysate, 3D7 strain, counter-screen for P. falciparum growth inhibition project (AID 2304).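 Also: 0% = vehicle and 100% = reference inhibitor.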 As to conditions: P. falciparum 3D7 crude extract, LDH APAD/NBT absorbance; at 2 µM; active compounds read high. On the technique in general: A counterscreen serves to expose hits that act by an unwanted route or on another target.
Sequence of L-lactate dehydrogenase (Plasmodium falciparum (isolate CDC / Honduras)) (Q27743 whole entry, looked up): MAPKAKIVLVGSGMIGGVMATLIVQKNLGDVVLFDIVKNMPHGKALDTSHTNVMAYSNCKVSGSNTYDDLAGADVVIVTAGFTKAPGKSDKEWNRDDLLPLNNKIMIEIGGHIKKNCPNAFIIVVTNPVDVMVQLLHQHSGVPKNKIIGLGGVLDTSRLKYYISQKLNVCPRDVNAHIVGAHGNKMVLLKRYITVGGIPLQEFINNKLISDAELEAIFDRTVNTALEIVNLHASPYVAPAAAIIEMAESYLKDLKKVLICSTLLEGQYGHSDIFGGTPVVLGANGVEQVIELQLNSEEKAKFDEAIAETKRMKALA

Assay [4] is described as follows: inhibition of 3D7 malaria parasite growth – strain 3D7 (AID 2306).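 Also: 0% = DMSO wells and 100% = chloroquine plus artemisinin control wells.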 As to conditions: P. falciparum 3D7 erythrocytic growth, LDH absorbance, 72 h; at 2 µM; active compounds read high.
The target of assay [5] is Calcium-dependent protein kinase 1 (Plasmodium falciparum (isolate 3D7)) (UniProt P62344). The assay is described as follows: PfCDPK1 kinase inhibitors, biochemical, TCAMS library (AID 1159585; cut-off not given, nearly all actives have IC50 up to about 0.98 µM;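 also: inhibitors leave more ATP so luminescence rises with inhibition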). As to conditions: recombinant PfCDPK1, Kinase-Glo ATP depletion luminescence.
Sequence of Calcium-dependent protein kinase 1 (Plasmodium falciparum (isolate 3D7)) (P62344 whole entry, looked up): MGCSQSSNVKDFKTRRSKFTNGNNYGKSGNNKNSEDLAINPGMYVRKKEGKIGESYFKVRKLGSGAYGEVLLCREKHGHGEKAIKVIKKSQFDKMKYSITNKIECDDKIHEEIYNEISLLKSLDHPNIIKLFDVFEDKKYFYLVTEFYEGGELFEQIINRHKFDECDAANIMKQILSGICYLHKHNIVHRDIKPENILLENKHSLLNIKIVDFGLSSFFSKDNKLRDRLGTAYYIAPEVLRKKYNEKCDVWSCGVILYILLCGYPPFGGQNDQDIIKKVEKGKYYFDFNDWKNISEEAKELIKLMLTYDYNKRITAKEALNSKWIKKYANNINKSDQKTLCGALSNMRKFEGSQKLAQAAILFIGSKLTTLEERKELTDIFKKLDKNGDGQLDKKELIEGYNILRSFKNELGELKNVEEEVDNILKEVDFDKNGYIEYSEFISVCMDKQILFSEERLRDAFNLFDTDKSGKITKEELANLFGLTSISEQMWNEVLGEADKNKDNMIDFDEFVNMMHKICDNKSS
For assay [6], the target named is Plasmodium falciparum protein kinase 6 (PK6, PF3D7_1337100) (UniProt Q8IDW1). The assay is described as follows: PfPK6 kinase inhibitors, biochemical, TCAMS library (AID 1159586). As to conditions: recombinant PfPK6, Kinase-Glo ATP depletion luminescence. On the technique in general: Kinase-Glo measures the ATP left after a reaction by luminescence.
Sequence of Plasmodium falciparum protein kinase 6 (PK6, PF3D7_1337100) (Q8IDW1 1-305): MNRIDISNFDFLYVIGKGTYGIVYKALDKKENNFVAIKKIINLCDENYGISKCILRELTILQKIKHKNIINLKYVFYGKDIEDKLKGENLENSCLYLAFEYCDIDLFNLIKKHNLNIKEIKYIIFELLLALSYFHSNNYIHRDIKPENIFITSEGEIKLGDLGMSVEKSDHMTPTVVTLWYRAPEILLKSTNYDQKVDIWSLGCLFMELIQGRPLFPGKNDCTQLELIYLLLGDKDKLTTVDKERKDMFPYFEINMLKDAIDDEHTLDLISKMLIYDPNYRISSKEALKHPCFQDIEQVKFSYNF
Assay [7] deals with Protein kinase 7 (PK7), Plasmodium falciparum 3D7 (PF3D7_0213400) (UniProt Q7YTF7). The assay is described as follows: inhibition of Plasmodium PK7 catalytic activity – biochemical, TCAMS antimalarial set, Kinase-Glo luminescence (AID 1159587). As to conditions: recombinant PfPK7, Kinase-Glo ATP depletion luminescence.
Sequence of Protein kinase 7 (PK7), Plasmodium falciparum 3D7 (PF3D7_0213400) (Q7YTF7 1-343): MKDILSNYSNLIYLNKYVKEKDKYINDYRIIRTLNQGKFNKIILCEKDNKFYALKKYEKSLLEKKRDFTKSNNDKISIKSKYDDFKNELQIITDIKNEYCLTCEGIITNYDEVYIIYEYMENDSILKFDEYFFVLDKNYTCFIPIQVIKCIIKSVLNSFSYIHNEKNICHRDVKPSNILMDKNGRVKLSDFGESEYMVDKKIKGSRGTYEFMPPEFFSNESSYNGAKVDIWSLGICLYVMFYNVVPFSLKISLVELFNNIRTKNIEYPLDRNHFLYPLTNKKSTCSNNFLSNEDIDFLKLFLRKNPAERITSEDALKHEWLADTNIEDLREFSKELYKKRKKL
The target in assay [8] is Calcium-dependent protein kinase 4 (Plasmodium falciparum (isolate 3D7)) (UniProt Q8IBS5). The assay is described as follows: PfCDPK4 kinase inhibitors, biochemical, TCAMS library (AID 1159588; cut-off not given, nearly all actives have IC50 up to about 0.91 µM). As to conditions: recombinant PfCDPK4, Kinase-Glo ATP depletion luminescence.
Sequence of Calcium-dependent protein kinase 4 (Plasmodium falciparum (isolate 3D7)) (Q8IBS5 whole entry, looked up): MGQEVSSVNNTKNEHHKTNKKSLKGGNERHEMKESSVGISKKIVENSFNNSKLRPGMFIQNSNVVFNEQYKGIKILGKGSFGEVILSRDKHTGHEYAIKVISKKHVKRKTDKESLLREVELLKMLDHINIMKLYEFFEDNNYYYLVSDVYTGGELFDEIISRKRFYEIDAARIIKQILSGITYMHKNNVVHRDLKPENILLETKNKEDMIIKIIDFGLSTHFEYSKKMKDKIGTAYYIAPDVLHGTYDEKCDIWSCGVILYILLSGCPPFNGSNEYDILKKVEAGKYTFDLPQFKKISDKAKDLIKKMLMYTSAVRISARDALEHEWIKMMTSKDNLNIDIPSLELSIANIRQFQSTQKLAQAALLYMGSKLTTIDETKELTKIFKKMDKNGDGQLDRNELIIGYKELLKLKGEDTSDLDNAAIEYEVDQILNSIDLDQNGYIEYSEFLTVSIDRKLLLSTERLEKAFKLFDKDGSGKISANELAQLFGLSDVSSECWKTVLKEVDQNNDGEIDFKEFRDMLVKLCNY

Broadly, the inhibition is the relative decrease from the control value, in per cent. As for `CC(CC(=O)NCC1(c2ccc(F)cc2Cl)CCOCC1)C(=O)c1ccc(Cl)cc1` (stereo not given), the growth inhibition in assay [1] is 91% (active); in assay [4], 99% (active). For the same molecule, the inhibition in assay [2] was 6%; in assay [3], 2%. For the same molecule, the result in assay [5], in assay [6], in assay [7] and in assay [8] was inactive.

As for `Cc1ccoc1C(=O)Nc1ccc(-c2cccc(-c3nc4c(C)cccc4[nH]3)c2)cc1`, the growth inhibition in assay [1] is 69% (active); in assay [4] it was 95% (active). The inhibition in assay [2] was 15%; in assay [3], -4%. The result in assay [5], in assay [6], in assay [7] and in assay [8] was inactive.

For `O=C(NCCN1CCCC1)c1cccc(-c2ccc(-c3nc4ccc(F)cc4[nH]3)cc2)c1`, the growth inhibition in assay [1] is 85% (active); in assay [4] it was 99% (active). Besides, the inhibition in assay [2] is 33%; in assay [3] it was -3%. Moreover, the result in assay [5], in assay [6], in assay [7] and in assay [8] was inactive.

For `N#CCSc1nnc(-c2ccccc2)c2ccccc12`, the growth inhibition in assay [1] was 73% (active); in assay [4] it was 84% (active). The results for the inhibition in assay [2] and in assay [3] were 5% and -1%, respectively. Further, the outcome in assay [5], in assay [6], in assay [7] and in assay [8] was inactive.

Take `O=C(Nc1cccc(-c2cc(-c3c(Cl)cccc3Cl)no2)c1)c1cnc2ccccc2c1`: the growth inhibition was 34% in assay [1] and 87% (active) in assay [4]. The inhibition in assay [2] was -6%; in assay [3], -3%. In addition, the result in assay [5], in assay [6], in assay [7] and in assay [8] was inactive.

Turning to `Fc1cc(Cl)ccc1Nc1ccnc2cc(-c3scnc3CNCCN3CCOCC3)ccc12`, the growth inhibition is 84% (active) in assay [1] and 99% (active) in assay [4]. The inhibition in assay [2] is -7%; in assay [3] it was -2%. For the same molecule, the outcome in assay [5], in assay [6], in assay [7] and in assay [8] was inactive.

For `NC1=NC(C=Cc2ccccc2)N(OCCCCCCON2C(N)=NC(N)=NC2C=Cc2ccccc2)C(N)=N1` (stereo not given), the growth inhibition is 94% (active) in assay [1] and 97% (active) in assay [4]. Besides, the inhibition in assay [2] is 17%; in assay [3] it was 3%. Besides, the outcome in assay [5], in assay [6], in assay [7] and in assay [8] was inactive.

With `Cc1cc(N2CCCCC2)nc2ccc(NC(=O)c3cc(=O)c4ccccc4o3)cc12`, the growth inhibition is 19% in assay [1] and 98% (active) in assay [4]. Further, the inhibition is 15% in assay [2] and -7% in assay [3]. The result in assay [5], in assay [6], in assay [7] and in assay [8] was inactive.

Consider `CCC[C@@H]([C@@H](CC(C)C)C(=O)N[C@@H](CCCNc1nccc(C(F)(F)F)n1)C(=O)Nc1nccs1)N(O)C=O`, for which the growth inhibition in assay [1] was 98% (active); in assay [4] it was 99% (active). For the same molecule, the inhibition in assay [2] was -4%; in assay [3], 8%. The outcome in assay [5], in assay [6], in assay [7] and in assay [8] was inactive.

As to `COc1cccc(CC(=O)NC2CCN(c3ccnc4cc(Cl)ccc34)C2)c1` (stereo not given), the results for the growth inhibition in assay [1] and in assay [4] were 85% (active) and 101% (active), respectively. In addition, the inhibition in assay [2] was 9%; in assay [3], -2%. Also, the outcome in assay [5], in assay [6], in assay [7] and in assay [8] was inactive.

As to `O=C(C=Cc1ccc(Cl)c(Cl)c1)NCCCCCN1CCC(CCNS(=O)(=O)c2ccc(F)cc2)CC1`, the values for the growth inhibition in assay [1] and in assay [4] were -5% and 88% (active), respectively. Moreover, the inhibition in assay [2] was 36%; in assay [3] it was 2%. Moreover, the result in assay [5], in assay [6], in assay [7] and in assay [8] was inactive.

In the case of `CN1CCN(CC(=O)Nc2cccc(-c3ccc(-c4nc5ccc(C(F)(F)F)cc5[nH]4)cc3)c2)CC1`, the growth inhibition is 94% (active) in assay [1] and 102% (active) in assay [4]. The figures for the inhibition in assay [2] and in assay [3] were 37% and -3%, respectively. Moreover, the outcome in assay [5], in assay [6], in assay [7] and in assay [8] was inactive.

With `COc1ccc2nccc([C@@H](O)CN3CCC(NC(=O)/C=C/c4cc(F)cc(Br)c4)CC3)c2c1`, the values for the growth inhibition in assay [1] and in assay [4] were 50% (active) and 95% (active), respectively. Moreover, the inhibition was 24% in assay [2] and 7% in assay [3]. The result in assay [5], in assay [6], in assay [7] and in assay [8] was inactive.

In the case of `COc1cccc(CCNc2nc(NCc3ccccc3)c3cc(OC)c(OC)cc3n2)c1`, the growth inhibition in assay [1] was 99% (active); in assay [4] it was 100% (active). The inhibition in assay [2] was 20%; in assay [3], -6%. Besides, the result in assay [5], in assay [6], in assay [7] and in assay [8] was inactive.

Take `COc1ccc(CCN(C)CCOc2ccc(NC(=O)c3cccc4c(=O)c5cc(SC)ccc5[nH]c34)cc2)cc1OC`: the growth inhibition in assay [1] is 82% (active); in assay [4], 97% (active). Further, the inhibition was 52% (active) in assay [2] and 0% in assay [3]. In addition, the result in assay [5], in assay [6], in assay [7] and in assay [8] was inactive.

`Cc1cc(Nc2ccc3ccccc3c2)n2ncnc2n1`: the growth inhibition in assay [1] was 95% (active); in assay [4], 96% (active). For the same molecule, the inhibition in assay [2] is 11%; in assay [3] it was -2%. Besides, the result in assay [5], in assay [6], in assay [7] and in assay [8] was inactive.

Turning to `CN1CCN(CCCCNc2c3ccccc3nc3ccccc23)CC1`, the growth inhibition in assay [1] is -7%; in assay [4], 101% (active). In addition, the figures for the inhibition in assay [2] and in assay [3] were 37% and 4%, respectively. Besides, the result in assay [5], in assay [6], in assay [7] and in assay [8] was inactive.

Turning to `N#Cc1ccc(NC2(C(=O)N3CCN(c4cccc(Cl)c4)CC3)CC2)c2ccccc12`, the growth inhibition in assay [1] was 66% (active); in assay [4], 94% (active). In addition, the inhibition in assay [2] was -5%; in assay [3], 0%. The outcome in assay [5], in assay [6], in assay [7] and in assay [8] was inactive.

Consider `CCc1cc(NC(=O)Nc2ccnc3ccccc23)ccc1OC`, for which the growth inhibition in assay [1] was 24%; in assay [4], 85% (active). The figures for the inhibition in assay [2] and in assay [3] were -6% and 2%, respectively. The result in assay [5], in assay [6], in assay [7] and in assay [8] was inactive.

Consider `COc1cc(-c2cc3cc(Cl)c(Cl)cc3[nH]2)ccc1C(=O)NC1CCN(Cc2ccccc2)CC1`, for which the growth inhibition in assay [1] was 101% (active); in assay [4], 102% (active). Also, the inhibition in assay [2] was 12%; in assay [3], -3%. Further, the outcome in assay [5], in assay [6], in assay [7] and in assay [8] was inactive.
